Results filed as inconclusive are left out. Unmarked numbers belong to inactive results. The source made the active and inactive calls. The call rests on the fitted dose curve; in most records, active means well fitted inhibition curve with a large enough effect in the repeat runs; inconclusive means weak or mixed curves; inactive means no such curve, though single readings can be large or run the other way.
On the % scale 0 is the no-effect control and ±100 the full control effect; potency means the concentration at half of the fitted maximal effect.

Sequence of Cytochrome P450 2C9 (Homo sapiens) (P11712 whole entry, looked up): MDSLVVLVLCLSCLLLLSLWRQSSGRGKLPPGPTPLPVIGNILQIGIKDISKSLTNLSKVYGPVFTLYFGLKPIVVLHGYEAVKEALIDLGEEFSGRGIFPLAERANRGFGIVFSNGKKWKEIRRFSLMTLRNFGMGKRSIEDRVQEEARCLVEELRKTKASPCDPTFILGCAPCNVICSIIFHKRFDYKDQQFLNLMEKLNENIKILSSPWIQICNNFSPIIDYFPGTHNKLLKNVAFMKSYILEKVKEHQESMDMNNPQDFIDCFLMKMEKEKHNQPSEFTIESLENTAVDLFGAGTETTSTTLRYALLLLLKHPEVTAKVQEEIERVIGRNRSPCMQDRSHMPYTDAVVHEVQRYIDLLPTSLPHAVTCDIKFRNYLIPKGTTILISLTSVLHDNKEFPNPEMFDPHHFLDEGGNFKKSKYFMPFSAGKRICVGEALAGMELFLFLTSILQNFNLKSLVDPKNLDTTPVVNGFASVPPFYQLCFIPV

The experiment concerns the target Cytochrome P450 2C9 (Homo sapiens) (UniProt P11712). Put plainly: Cytochrome P450 family 2 subfamily C member 9 (CYP2C9) small molecule antagonists: luciferase biochemical (cell-free) qHTS assay (AID 1645842). Further: nearly all actives have a fitted effect of over 55% in size. The following applies: P450-Glo CYP2C9 enzyme assay, luciferin luminescence; series mostly up to 57.4 µM; activity change, negative = inhibition: at the top concentration. In outline: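 Luminescence, after 20 min with luciferin detection reagent, reflected CYP2C9 turnover during a 1 h NADPH-driven reaction at 37C. Enzyme-substrate mix contained 0.4% bovine serum albumin and was preincubated with compound 10 min at room temperature.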
(In general: qHTS replaces the single test concentration by a dilution series.)
Turning to `COc1ccc(C(=O)NC(c2ccccc2Cl)c2cc(Cl)c3cccnc3c2O)cc1` (centres undefined), the Potency is 6.01 µM (active).

Consider `O=c1c2c(on1Cc1ccccc1)CCNCC2`, for which the Potency was 10.7 µM (active).

Consider `CN(C)S(=O)(=O)c1ccc(S(=O)(=O)N(Cc2ccccc2Cl)C[C@@H]2CCCO2)cc1`, for which the Potency is 9.52 µM (active).

Regarding `CN(C)[S+](=O)([O-])c1ccc([S+](=O)([O-])N(Cc2ccccc2)Cc2ccccn2)cc1`, the Potency was 5.35 µM (active).

As for `COc1ccc(NC(=O)CSc2nnc(NC(=O)NC3CCCCC3)s2)cc1OC`, the Potency was 21.3 µM (active).

For the compound `Cc1ccc(C)c(Nc2nc3nonc3nc2Nc2cccc(C)c2C)c1`, the “activity change, negative = inhibition” value was 10.6%.

Consider `COc1ccccc1NC(=O)Cn1c(=O)n(Cc2nc(-c3ccccc3)no2)c(=O)c2ccccc21`, for which the Potency is 2.39 µM (active).

On to `COc1ccc(C(C)=O)cc1CSc1nc(NCc2ccccc2)c2ccccc2n1`, for which the Potency is 2.13 µM (active).

Turning to `COc1ccc(Cn2c(CCC(=O)Nc3cc(C)cc(C)c3)nc3cccnc32)cc1`, the Potency was 6.74 µM (active).

As to `CCOc1ccc(S(=O)(=O)NCc2ccc3c(c2)CCN3C(=O)c2ccc(C)cc2)cc1`, the Potency was 0.301 µM (active).

For `CC1=C(C(=O)Nc2nnc(C(F)(F)F)s2)C(c2ccccc2Cl)N=C(Nc2nc3ccccc3o2)N1` (centres undefined), the Potency was 10.7 µM (active).

Regarding `COCCCNC(=O)CCC(=O)NNc1nc2ccccc2c2nc(-c3ccccc3)nn12`, the Potency was 9.52 µM (active).

On to `CC1(C#N)CCN(c2c(C(=O)N3CCC(C(=O)C4CC4)CC3)cnc3cc(F)c(F)cc23)CC1`, for which the Potency is 9.52 µM (active).

As to `COc1ccc(CNC(=O)c2nc(SCc3ccccc3F)ncc2Cl)cc1`, the “activity change, negative = inhibition” value is 5.92%.
